Assay results published in the supplement of paper PMC3656093.
± gives the standard deviation of the averaged measurements. Over roughly 1,900 compounds, “CD40L-induced NF-kB luciferase activity, plate-corrected, relative to DMSO (0) and IKK inhibitor VII (-100) controls” has its median near 0.032; the lowest 2% begin near -26. This excerpt belongs to a sample that is enriched for the lowest values.

system: BL2-NFkB-Luc; assay: CD40L-induced NF-kB luciferase activity, plate-corrected, relative to DMSO (0) and IKK inhibitor VII (-100) controls (% normalized activity); higher = more NF-kB reporter activity (less inhibition); settings: 9.4 µM; stimulus: tCD40L 64 ng/ml; 4.5 h
Protocol: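 BL2 B cells with a stable NF-kB response-element luciferase reporter (BL2-NFkB-Luc), 384-well. Cells were pre-incubated with compound at 9.4 uM for 1 h at 37 C, then stimulated with 64 ng/ml trimerized CD40L for 4.5 h; luciferase was read with Steady-Glo. Signal was normalised per plate in Genedata (median DMSO neutral control = 0, median IKK inhibitor VII at 50 uM = -100) with Assay Median plate-pattern correction; duplicate plates.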

Compound | CD40L-induced NF-kB luciferase activity
CC1/C(=C\c2ccc(Cl)cc2)C(=O)C2CC1C2(C)C (stereo not drawn) | 3.76 ± 2.7
CCc1cc2c(=O)c(-c3nc4ccccc4n3C)coc2c(CN2CCN(C)CC2)c1O | -3.98 ± 2.5
COc1ccc(/C=C/C(=O)NC(=S)NN2CCCCC2c2cccnc2)cc1 (stereo not drawn) | 1.59 ± 3.4
COCCn1c(/C=C/c2ccccc2)nc2ccccc21 | 38.4 ± 2.4
COc1ccc(S(N)(=O)=O)cc1C(N)=O | -2.45 ± 4.3
O=C1OC(c2ccc(O)cc2)(c2ccc(O)cc2)c2ccccc21 | 0.943 ± 1.8
OCC1(CCOc2ccccc2)CCN(CCCn2cccn2)CC1 | -3.68 ± 2.7
c1ccc2c(c1)CCOC2CNCCCN1CCCCC1 (stereo not drawn) | -0.411 ± 1.1
CCCC(=O)O[C@]1(C(=O)COC(C)=O)CC[C@H]2[C@@H]3C[C@H](F)C4=CC(=O)C=C[C@]4(C)[C@@]3(F)[C@@H](O)C[C@@]21C | -17.6 ± 1.6
O=C1C=CC(=O)C(C2=C3C(=O)N(CCc4ccccc4)CC(=O)N3CCC2)=C1 | -42.7 ± 2.4
Cc1ccc(S(=O)(=O)NC(C(=O)Oc2cc3oc(=O)cc(C)c3cc2Cl)C(C)C)cc1 (stereo not drawn) | -3.08 ± 0.98
CC(=O)OCC(=O)[C@@]1(O)CC[C@H]2[C@@H]3CCC4=CC(=O)C=C[C@]4(C)[C@H]3[C@@H](O)C[C@@]21C | -43.8 ± 2.2
CC1(C)Cc2ccccc2-c2nc(-c3ccccc3)oc(=O)c21 | 2.15 ± 0.84
O=C(NCCc1c[nH]c2ccccc12)OCCSS(=O)(=O)O | 0.55 ± 1.4
COc1ccc(CCCC(=O)O)c(C)c1 | 1.85 ± 1.2
CC(=O)[C@@]1(O)CC[C@H]2[C@@H]3C[C@H](C)C4=CC(=O)C=C[C@]4(C)[C@@]3(F)[C@@H](O)C[C@@]21C | -27 ± 2.1
O=C(CCCN1C(=O)/C(=C\c2cccs2)SC1=S)Nc1ccccn1 | -2.54 ± 1.1
CCOc1cc(C)cc2oc(=O)cc(-c3ccccc3)c12 | 3.93 ± 4.9
COc1ccc(-c2coc3cc(OC(=O)N4CCOCC4)ccc3c2=O)cc1 | 5.32 ± 1.2
CCCCC[C@H](O)/C=C/[C@@H]1[C@@H](C/C=C\CCCC(=O)OC)[C@@H](O)C[C@H]1O | -2.47 ± 3.2
CC(=O)OCC(=O)[C@@]12OC(C)(C)O[C@@H]1C[C@H]1[C@@H]3C[C@H](F)C4=CC(=O)C=C[C@]4(C)[C@@]3(F)[C@@H](O)C[C@@]12C | -11.4 ± 5.5
O=C(CCCN1C(=O)/C(=C\c2cccc(Br)c2)SC1=S)Nc1cccnc1 | -2.47 ± 4.1
Cc1ccc(C=NNc2nc(C(C)(C)C)cs2)o1 | 37 ± 13
c1ccc(Nc2ccccn2)nc1 | 6.17 ± 1.9

Compound | CD40L-induced NF-kB luciferase activity
COc1cc(C=NCC2OCCc3ccccc32)cc(OC)c1 (stereo not drawn) | -1.7 ± 1.9
COc1ccc(C2C(=O)c3ccccc3C2=O)cc1 | 0.868 ± 0.29
O=C(/C=C/c1ccco1)N1CCN(c2ccccc2)CC1 | 6.71 ± 0.18
CCOc1ccc(C(=O)N2CCCC2C(=O)O)cc1 (stereo not drawn) | 2.22 ± 8
C[C@H]1C[C@@H]2[C@H]([C@@H](O)C[C@@]3(C)[C@H]2CC[C@]3(O)C(=O)CO)[C@@]2(C)C=CC(=O)C=C12 | -35.94 ± 0.26
Cc1c(OC(=O)CNC(=O)OC(C)(C)C)ccc2c3c(c(=O)oc12)CCC3 | 3.02 ± 3.5
O=C(c1cc2cc(Br)ccc2o1)N1CCCC1 | 38.77 ± 0.2
O=C(/C=C/c1ccc(F)cc1)N1CC[C@@]2(O)CCCC[C@H]2C1 | -1.13 ± 0.88
COc1cc(C(=O)OCCn2c(=O)c3c(ncn3CCN(C)C)n(C)c2=O)cc(OC)c1OC | -3 ± 1.3
CN(CCc1cnn(C)c1)Cc1nc(CC2CC2)no1 | -0.906 ± 0.31
C[C@@H]1C[C@H]2[C@@H]3C[C@H](F)C4=CC(=O)C=C[C@]4(C)[C@@]3(F)[C@@H](O)C[C@]2(C)[C@@]1(O)C(=O)COC(=O)C(C)(C)C | -29.5 ± 1.7
CC(=O)[C@@]1(O)CC[C@H]2[C@@H]3CCC4=CC(=O)CC[C@]4(C)[C@H]3[C@@H](O)C[C@@]21C | -12.9 ± 3.2
COc1cc2oc(-c3ccc(O)cc3)cc(=O)c2c(OC)c1O | 2.41 ± 4.4
O=C(NN=Cc1ccc([N+](=O)[O-])o1)c1ccc(O)cc1 | -1.71 ± 0.97
COc1ccc2[nH]c(=O)c3c(c2c1)OC(C)(C)C=C3 | -32.8 ± 0.38
CCCCCCCC(=O)OCC(=O)[C@@]1(O)CC[C@H]2[C@@H]3CCC4=CC(=O)CC[C@]4(C)[C@H]3[C@@H](O)C[C@@]21C | -24.2 ± 1.8
CCOC(=O)C(=Cc1ccccc1OC)C(=O)OCC | -29 ± 6.1
Cc1cccc(N2C(=O)C3C(c4ccccc4)OC4(C(=O)c5ccccc5C4=O)C3C2=O)c1 (stereo not drawn) | -0.286 ± 0.72
C[C@]12C[C@H](O)[C@H]3[C@@H](CCC4=CC(=O)CC[C@@]43C)[C@@H]1CC[C@@H]2C(=O)CO | -19.6 ± 8.2
Cc1ccccc1-c1coc2cc(O)ccc2c1=O | 4.65 ± 2.2
CCCCC[C@H](O)/C=C/[C@@H]1[C@@H](C/C=C\CCCC(=O)O)[C@@H](O)C[C@H]1O | -2.36 ± 2.1
CCOc1ccc2[nH]c3c(=O)n(CCc4ccc(OC)cc4)cnc3c2c1 | -2.8 ± 3.9
O=C(NC(=S)N1CCCCC1)c1cccnc1 | -3.04 ± 2.8
C[C@@H]1C[C@H]2[C@@H]3C[C@H](F)C4=CC(=O)C=C[C@]4(C)[C@@]3(F)[C@@H](O)C[C@]2(C)[C@@]1(O)C(=O)CO | -27.2 ± 0.89
